Screens deposited in PubChem BioAssay by National Center for Advancing Translational Sciences (NCATS).
Most compounds without a hit are left out; they make up all but 12% or so of the library.
AmpC inh no detg – qHTS Inhibitors of AmpC Beta-Lactamase (assay without detergent); actives 0.52% (n = 330,000); Potency, µM (doses to about 57.1 µM), for the others: at the top dose activity change, negative = inhibition, hits mostly inhibitors; AID 485341, 2010; P00811; AmpC nitrocefin hydrolysis, absorbance 480 nm, 0.0001% Triton;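 also: plate controls were no compound for no effect and no enzyme for full effect; nearly all actives have a fitted effect of over 20% in size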
Target sequence (P00811 whole entry, looked up): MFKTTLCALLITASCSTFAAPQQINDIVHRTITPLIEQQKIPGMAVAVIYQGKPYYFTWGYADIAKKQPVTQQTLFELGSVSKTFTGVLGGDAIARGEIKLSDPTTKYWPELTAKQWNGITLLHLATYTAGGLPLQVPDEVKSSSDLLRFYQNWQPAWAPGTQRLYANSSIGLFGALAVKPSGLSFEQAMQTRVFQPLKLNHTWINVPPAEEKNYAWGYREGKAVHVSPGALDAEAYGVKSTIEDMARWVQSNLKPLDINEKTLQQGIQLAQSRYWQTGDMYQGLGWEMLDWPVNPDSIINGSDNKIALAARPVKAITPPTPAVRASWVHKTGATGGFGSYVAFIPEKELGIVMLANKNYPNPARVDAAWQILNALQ
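20 mM phosphate pH 7.0 + 0.01% (detergent screen) or 0.0001% Triton X-100; 5.3 nM AmpC reagent; cpd preinc 15 min RT; nitrocefin (800 uM stock) to start; A480 q20 s × 4 min; Activity was normalised to no-enzyme and no-compound control wells.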
Pf growth 48h – Primary qHTS for delayed death inhibitors of the malarial parasite plastid, 48 hour incubation | P. falciparum luciferase growth in erythrocytes, 48 h | Potency, µM (series often up to 28.7 µM), for the others: at the top dose activity change, negative = inhibition, hits mostly inhibitors | actives 5.9% (n = 310,000); also: % is scaled to controls: 0 for no effect and ±100 for the full control effect
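First compound was added to culture medium, then infected red cells at 0.1% parasitemia and 2% hematocrit (final). After incubation at 37 C under 5% CO2, luciferase detection reagent was dispensed and light output recorded.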
AmpC inh detg – qHTS Inhibitors of AmpC Beta-Lactamase (assay with detergent); P00811; AmpC hydrolysis of nitrocefin, absorbance 480 nm, 0.01% Triton; Potency, µM (highest dose often 114 µM), for the others: at the highest dose activity change, negative = inhibition, usual class: inhibitors; actives 0.041% (n = 370,000); AID 485294, 2010;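 also: 0% = no-compound wells and -100% = no-enzyme wells; nearly all actives have a fitted effect of over 25% in size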
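AmpC (5.3 nM in the dispensed reagent) in 20 mM phosphate pH 7.0 with 0.01% (detergent screen) or 0.0001% Triton X-100 was preincubated with compounds for 15 min at room temperature. Nitrocefin was then added from an 800 uM solution, and hydrolysis was followed at 480 nm.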
Pf growth 96h – Primary qHTS for delayed death inhibitors of the malarial parasite plastid, 96 hour incubation | P. falciparum luciferase reporter growth, 96 h | Potency, µM (doses to about 28.7 µM), without a hit: at the highest dose activity change, negative = inhibition, most hits filed as inhibitors | actives 6.9% (n = 320,000); also: % is scaled to controls: 0 for no effect and ±100 for the full control effect
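Parasite growth measured via integrated firefly luciferase reporter in P. falciparum. Infected erythrocytes at 2% hematocrit, 0.05% parasitemia final were treated 96 hours at 37 C under 5% CO2, and luminescence was read.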
Sm TGR block – qHTS Assay for the Inhibitors of Schistosoma Mansoni Peroxiredoxins; AID 485364, 2010; Schistosoma mansoni thioredoxin glutathione reductase (TGR), Q962Y6; Potency, µM (doses to about 114 µM), for inactives: at the highest dose activity change, negative = inhibition, hits mostly inhibitors; actives 3% (n = 360,000); purified TGR, DTNB reduction, TNB absorbance 405 nm; also: % is scaled to controls: 0 for no effect and ±100 for the full control effect; nearly all actives have a fitted effect of over 60% in size
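First, TGR (20 nM dispensed) and NADPH were mixed with compound. Second, a 15 min room-temperature incubation followed. Third, further NADPH and then DTNB were added to start the reaction. Finally, TNB absorbance was monitored kinetically.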
SARS PLpro yeast – qHTS of Yeast-based Assay for SARS-CoV PLP. S. cerevisiae expressing SARS-CoV PLpro, growth rescue. Potency, µM (highest dose often 32.9 µM), for the others: at the top dose activity, positive = growth rescue, most hits filed as activators. actives 0.19% (n = 330,000). AID 485353, 2010; calls by dose curve; also: 0% is about no effect; nearly all actives have a fitted effect of over 55% in size
* marks the source's active call; other numbers are inactive results; ? = inconclusive; nt = no result shown. Unless noted, calls follow the shape of the dose curve; as a rule, active = well fitted curve in the direction sought with a large enough effect; inconclusive = small, poorly fitted or top-dose-only effect, or another doubt; inactive = no such curve, though single readings can be large; an effect the other way counts as inactive or inconclusive. Potency is read from the fitted curve at half-maximal effect.

SMILES	AmpC inh no detg	Pf growth 48h	AmpC inh detg	Pf growth 96h	Sm TGR block	SARS PLpro yeast
CCC(=O)Nc1cccc(-c2nc3ncccc3o2)c1C	-11.9%	?	0.8%	?	?	-2.0%
COc1ccc(/C=C(\C#N)c2nc3ccccc3[nH]2)cc1O	-6.8%	62.9%	-4.1%	-28.7%	6.0%	0.9%
CSc1ccc(CCNC(=O)Cn2c(C)c3cnn(-c4ccccc4)c(=O)c3c2C)cc1	nt	nt	15.8%	nt	-3.5%	nt
CCC(=O)Nc1ccc(C(=O)CSc2nnc(-c3ccccc3F)n2C2CC2)cc1	27.4%	2.62µM*	-2.7%	2.94µM*	3.7%	-3.1%
O=C(Nc1cccc([N+](=O)[O-])c1)Nc1cnccn1	0.0%	2.0%	3.0%	?	15.1%	5.1%
COc1ccc(C2=NOC(Cn3nc(-c4ccccc4)cc3C(=O)NCc3cccc(C(F)(F)F)c3)C2)cc1 (centres undefined)	-15.2%	nt	nt	nt	nt	-2.7%
CCCCCNS(=O)(=O)c1cc(C)ccc1OC	-2.6%	-11.2%	-4.4%	11.7µM*	-4.5%	-0.8%
CN(CC(=O)Nc1cc(S(=O)(=O)N2CCCC2)ccc1Cl)Cc1ccc2c(c1)OCO2	0.0%	8.28µM*	-9.3%	?	-17.0%	-10.2%
CC1CCc2c(sc(NC(=O)CSc3nc(N)cc(=O)[nH]3)c2C(N)=O)C1 (centres undefined)	-22.8%	5.8%	-21.4%	12.4%	-7.2%	0.4%
O=C(NNS(=O)(=O)c1ccc(C(=O)NC2CCCC2)cc1)c1ccncc1	-29.3%	15.8%	4.5%	-10.1%	4.7%	4.2%
CCOC(=O)c1c(CSc2ccccc2)n(C)c2ccc(O)c(CN3CCN(C)CC3)c12	131.9%	?	-3.6%	?	17.8µM*	0.5%
C/C(=N\NS(=O)(=O)c1ccc(C)c([N+](=O)[O-])c1)c1cc2ccccc2o1	-44.9%	nt	1.2%	-1.3%	-3.3%	-0.9%
COc1ccc(OC)c(NC(=S)N2c3ccccc3CC2C)c1 (centres undefined)	122.7%	?	-5.8%	?	0.0%	18.5%
CCOC(=O)C1CCN(c2nc3ccccc3nc2C(C#N)C(=O)OC(C)C)CC1 (centres undefined)	-9.0%	?	-14.4%	8.9%	-20.6%	-2.0%
C/C(=N\NS(=O)(=O)c1ccc([N+](=O)[O-])cc1)c1ccc2c(c1)OCO2	-25.4%	40.3%	-1.6%	5.86µM*	3.6%	6.5%
COc1cc2c(cc1OC)C(NC(=O)C(F)(F)F)C/C2=N\O (centres undefined)	-4.6%	13.1µM*	-12.4%	13.4%	1.9%	2.6%
CCOC(=O)C1CCC(CN(Cc2ccc(OC)cc2)S(=O)(=O)c2ccc(F)c(C(=O)Nc3ccc(C)c(C)c3)c2)CC1 (centres undefined)	nt	nt	1.7%	nt	4.0%	nt
O=C(O)c1ccc(N=c2oc3cc(O)ccc3cc2C(=O)NCc2ccccc2)cc1	-25.8%	-28.2%	-2.1%	?	3.4%	-23.3%
COc1ccc(/C(O)=C2/C(=O)C(=O)N(CCN3CCOCC3)C2c2ccccn2)cc1OC (centres undefined)	7.4%	3.9%	-3.7%	2.1%	50.1µM*	-9.9%
N=C1S/C(=C\c2ccc(-c3cccc(Cl)c3)o2)C(=O)N1c1nccs1	-31.7%	4.65µM*	?	?	-20.4%	-12.8%
CCOC(=O)C1=C(CS(=O)(=O)c2ccccc2)NC(=O)NC1c1ccccc1OCC (centres undefined)	-6.4%	nt	0.1%	?	25.1µM*	8.0%
COc1cccc(-n2nnnc2SCC(=O)Nc2ccc(OC)cc2OC)c1	-16.6%	24.4%	-20.7%	2.8%	2.5%	1.3%
